Counter-ions that a name gives are not always drawn.
Tested on: MDA-MB-468
Test: phospho-S6 immunofluorescence (DAPI-normalised), per-plate z-score; higher = higher phospho-S6 signal (less pathway suppression)
Conditions: 24 h
Procedure: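 GPCR-targeted compound library (MedChemExpress HY-L006) tested on MDA-MB-468 PTEN-null TNBC cells in 384-well plates at 0.1, 1 or 10 uM, combined with vehicle, GDC0941 450 nM or lapatinib 1 uM, for 24 h. Phospho-S6 (S240/244) immunofluorescence normalised to DAPI and expressed as a per-plate z-score; values are the mean of biological triplicates.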

Row | Compound | phospho-S6 immunofluorescence (z-score) (co-treatment: GDC0941 450 nM) | phospho-S6 immunofluorescence (z-score) (co-treatment: lapatinib 1 uM) | phospho-S6 immunofluorescence (z-score) (co-treatment: vehicle)
1 | CCN(Cc1ccncc1)C(=O)C(CO)c1ccccc1 (stereo not given) [Tropicamide] (compound 10 µM) | 0.17 | 1.42 | -0.17
2 | N=C(N)N/N=C/c1c(Cl)cccc1Cl [Guanabenz (Acetate)] (compound 10 µM) | 0.61 | -0.12 | -0.2
3 | Cc1ccc(N(CC2=NCCN2)c2cccc(O)c2)cc1 [Phentolamine (mesylate)] (compound 10 µM) | -0.17 | 1.1 | -0.58
4 | CCn1c2ccccc2c2cc(Nc3ccnc(NCCCN4CCOCC4)n3)ccc21 (compound 10 µM) | -3.59 | -8.74 | -10.3
5 | NC(N)=Nc1nc(CSCCN/C=N/S(=O)(=O)c2ccc(Br)cc2)cs1 [Ebrotidine] (compound 10 µM) | -4.2 | -3.36 | -1.7
6 | CCc1ccc(OCc2ccccc2C(=O)Nc2ccc3nc(C)cc(N)c3c2)cc1 (compound 10 µM) | -5.98 | -12 | -10.4
7 | CCCN(CCc1cccs1)[C@H]1CCc2c(O)cccc2C1 [Rotigotine] (compound 10 µM) | 0.53 | -0.05 | -0.73
8 | Nc1ccc(/C=C/c2cccc(C(=O)O)n2)cc1 (compound 10 µM) | 0.9 | 0.88 | 1.07
9 | O=C(c1ccc(F)cc1)C1CCN(CCn2c(=O)[nH]c3ccccc3c2=O)CC1 [Ketanserin] (compound 10 µM) | -0.64 | -0.02 | -0.85
10 | COc1ccc(CCN2CCN(CCCc3ccccc3)CC2)cc1OC [SA4503 (dihydrochloride)] (compound 10 µM) | 0.13 | -0.13 | -0.47
11 | Cc1noc(-c2ccc(-c3ccc(CC(=O)O)cc3)cc2)c1NC(=O)OC(C)c1ccccc1Cl (stereo not given) (compound 10 µM) | 0.23 | 0.28 | 0.02
12 | CCCCC[C@H](O)/C=C/[C@H]1[C@H](O)CC(=O)[C@@H]1C/C=C\CCCC(=O)O [Prostaglandin E2] (compound 10 µM) | -0.11 | 1.46 | -0.52
13 | C[C@H](NC(=O)C(C)(C)Oc1ccc(C(F)(F)F)cn1)[C@@H](Cc1ccc(Cl)cc1)c1cccc(C#N)c1 [Taranabant] (compound 10 µM) | -4.19 | -2.35 | -2.4
14 | Cc1sc(C)c(C(=O)NC2(c3ccc(C(=O)O)cc3)CC2)c1Cc1ccc(C(F)(F)F)cc1 (compound 10 µM) | -1.42 | -0.58 | 0.73
15 | CC[C@H](NC(=O)c1c(C)c(-c2ccccc2)nc2ccccc12)c1ccccc1 (compound 10 µM) | -4.55 | -3.25 | -1.64
16 | OCCOCCN1CCN(Cc2cccc(Oc3ccccc3)c2)CC1 (compound 10 µM) | -0.36 | 0.35 | -1.04
17 | CCN(CCCc1ccccc1)CCCc1ccccc1 [Alverine (citrate)] (compound 10 µM) | -0.52 | -1.04 | 0.02
18 | Cc1nc2ccc(NC(=O)Nc3ccnc4cccnc34)cc2o1 (compound 10 µM) | 0.6 | -1.8 | 0.79
19 | CC(C(=O)Nc1cc(C#N)ccc1CCCC(=O)O)c1ccc(F)c2ccccc12 (stereo not given) (compound 10 µM) | -3.03 | -2.8 | -0.03
20 | CCNC(=O)[C@@H]1CCCN1C(=O)[C@H](CCCNC(=N)N)NC(=O)[C@H](CC(C)C)NC(=O)[C@@H](CC(C)C)NC(=O)[C@H](Cc1ccc(O)cc1)NC(=O)[C@H](CO)NC(=O)[C@H](Cc1c[nH]c2ccccc12)NC(=O)[C@H](Cc1c[nH]cn1)NC(=O)[C@@H]1CCC(=O)N1 [Leuprolide (Acetate)] (compound 10 µM) | 0.41 | -0.17 | 0.11
21 | CCCCC(C)(O)C/C=C/[C@H]1[C@H](O)CC(=O)[C@@H]1CCCCCCC(=O)OC (mixture of isomers) [Misoprostol] (compound 10 µM) | 0.36 | 0.67 | 1.59
22 | CN1CCN2c3c(cccc31)[C@@H]1CN(CCCC(=O)c3ccc(F)cc3)CC[C@@H]12 [lumateperone (Tosylate)] (compound 10 µM) | -3.44 | -3.22 | -5.62
23 | Cc1ccc(C)c(OCCn2cc(C(=O)O)c3ccccc32)c1 (compound 10 µM) | 0.61 | -0.34 | -0.21
24 | O=C(CCCN1CCN(c2ccccn2)CC1)c1ccc(F)cc1 [Azaperone] (compound 10 µM) | 0.08 | 0.77 | 0.8
25 | O=C(O[C@H]1CN2CCC1CC2)N1CCc2ccccc2[C@@H]1c1ccccc1 [Solifenacin (hydrochloride)] (compound 10 µM) | 0.75 | 1.12 | -1.36
